# Source: PubChem (several laboratories)
# A selection: hits, their analogues and other compounds. The true share with any hit is near 4.6%.
# tim23-1 inh: growth inhibitors of tim23-1 mutant yeast; actives 1.3% (n = 330,000); S. cerevisiae tim23-1 growth, BacTiter-Glo luminescence, 24 h; inhibition, % at 20 µM;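 active = growth inhibition of the mutant yeast at or above 50%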;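 note: temperature-sensitive mutant grown at 25 °C; plate controls were DMSO-treated mutant yeast for no effect and medium wells lacking yeast for full effect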
# tim10-1 inh: growth inhibitors of tim10-1 mutant yeast. S. cerevisiae tim10-1 ts strain growth, BacTiter-Glo, 24 h. inhibition, % at 20 µM. actives 2.2% (n = 330,000);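 active = inhibition of at least 40%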;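 note: mutant grown at 25 °C; 0% = DMSO wells with yeast and 100% = wells holding no yeast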
# SKKanGAS inh: SKKanGAS growth inhibition; S. pyogenes SKKanGAS, kanamycin growth, BacTiter-Glo, 6 h; inhibition, % at 7.5 µM; actives 1.3% (n = 300,000); AID 1662;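 active = mean replicate score, as percent of positive control median, at least 50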;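 note: strain carries kanamycin resistance gene driven by streptokinase promoter and grows in 40 µg/ml kanamycin; loss of luminescence reflects streptokinase promoter inhibition or plain growth inhibition; 0% = median of DMSO wells and 100% = positive control at its reference dose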
# PfHsp90 set2: reduces growth (ATP signal) of yeast expressing P. falciparum Hsp90 | actives 0.32% (n = 310,000) | S. cerevisiae expressing PfHsp90, BacTiter-Glo ATP, 48 h; yeast lacking PDR1 and PDR3 efflux regulators | inhibition, % at 9.4 µM;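 active = every replicate shows inhibition above about 80%, whatever the replicate mean, limit read from the data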;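 note: 0% = DMSO neutral controls and 100% = 20 µM radicicol positive controls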
# NLRP3 yeast inh: blocks the NALP3 inflammasome reconstituted in yeast. Yeast reconstituted NLRP3/ASC/caspase-1, beta-gal luminescence, 24 h. inhibition, % at 10 µM. actives 0.39% (n = 330,000);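 active = inhibition of 50% or more; inactive = inhibition below 50%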;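 note: plate controls were induced DMSO wells for no effect and uninduced yeast grown without galactose for full effect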
# TIM10 inh: growth inhibitors of TIM10 yeast strain; S. cerevisiae TIM10 strain growth, BacTiter-Glo luminescence, 24 h; inhibition, % at 10 µM; actives 1.4% (n = 330,000);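 active = inhibition of 40% or more at the single tested concentration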;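 note: wild-type TIM10 isogenic control strain grown at permissive 25 °C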
# tim10 confirm: TIM10 yeast growth inhibition, confirmed; shares compounds with TIM10 inh; S. cerevisiae tim10 strain growth, BacTiter-Glo luminescence, 24 h; inhibition, % at 10 µM; actives 63% (n = 4,600); AID 463215;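 active = inhibition of yeast growth at or above a set limit in either of two replicates at 10 µM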;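 note: this counterscreen used the strain with wild-type TIM10; 0% = yeast with DMSO and 100% = medium wells lacking yeast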
# Starred values were filed as active, the others as inactive; / = no result given.
SMILES,tim23-1 inh,tim10-1 inh,SKKanGAS inh,PfHsp90 set2,NLRP3 yeast inh,TIM10 inh,tim10 confirm
O=S(=O)(c1cccc(NC(=S)N2CCN(c3ccccc3F)CC2)c1)C(F)F,3,28,0,-4,-11,47*,36*
CCc1ccc(N2C(=O)C(Cl)=C(Nc3ccc(C(=O)N4CCCC4)cc3)C2=O)cc1,34,30,/,/,25,50*,42*
CCc1cccc(CC)c1NC(=S)NC(C)c1ccccc1 (stereo not given),26,39,5,-18,8,53*,39*
CC(=O)C1=C(C)Nc2ncnn2C1c1ccccc1F (stereo not given),1,2,2,-3,-1,97*,8
CC(C)Cn1cc(C(=O)N2CCN(c3ccccn3)CC2)c2c3ccccc3n(C)c2c1=O,25,33,7,-8,5,44*,25
Cc1ccc(S(=O)(=O)N(C)C)cc1NC(=S)NNC(=O)C(N)=O,6,4,-7,22,14,-16,/
CCCSc1ccc([C@H]2N[C@@](C)(C(=O)OC)[C@H]3C(=O)N(CC)C(=O)[C@@H]23)cc1,6,5,/,6,10,7,/
COc1cnc(-c2ccccc2)nc1Oc1ccccc1C,3,-14,7,2,-4,-13,/
Cc1cc(C)nc(SCc2ccc(C(=O)N/N=C3\CC(C)CC(C)(C)C3)cc2)n1 (stereo not given),30,26,-14,-34,6,40*,4
CCOC(=O)C1=C(C)Nc2ccccc2N/C1=N\S(=O)(=O)c1cc(C(=O)O)ccc1Cl,17,16,/,-8,5,12,/
COc1ccc(-c2oc3ncn(CCN4CCOCC4)c(=N)c3c2-c2ccc(OC)cc2)cc1,35,37,2,-2,11,42*,19
C(=N\Nc1ccccn1)/c1ccc2c(c1)OCCO2,4,14,-14,4,31,18,/
O=C1C(=C2SCCCS2)CC/C1=C\c1ccc(F)cc1,18,-28,16,8,25,42*,41*
C=CCNC(=S)N/N=C/c1ccc(C(F)(F)F)cc1,44,22,2,-10,6,40*,20
Cc1cc(C(=O)N(C)Cc2c(F)cccc2Cl)c2ccccc2n1,8,-6,3,41,17,0,/
O=S(=O)(NCc1ccc2c(c1)OCO2)c1ccc2oc3ccccc3c2c1,32,22,22,/,4,49*,35*
Cc1ccccc1Cn1c(Cc2ccccc2)nc2ccccc21,46,36,28,/,-52,42*,45*
COc1ccc(S(=O)(=O)N2CCOC2CNC(=O)C(=O)NCc2ccco2)cc1OC (stereo not given),14,-5,-6,-14,-6,-20,/
CCOCCCNC(=S)Nc1cc(C)cc(C)c1,13,9,-4,4,6,-1,/
CSc1ccc(CN2CCc3c([nH]c4ccccc34)C2)cc1,9,15,1,3,13,33,/
COC(=O)C(Cc1ccccc1)NC(=O)CCCC(=O)NCc1cccc(OC)c1 (stereo not given),-2,11,-4,-7,14,-1,/
Cc1ccc(NC(=O)COC(=O)c2ccccc2Nc2ccccc2)cc1,11,-5,1,4,15,5,/
CCn1c2ccccc2c2cc(CNCc3ccc(OC)cc3OC)ccc21,20,2,16,21,36,49*,23
O=C(NCCc1cccc(Cl)c1)c1cccc(-n2cnnn2)c1,13,5,/,-4,11,-4,/
CC(=O)/C(=C/c1ccc(N(C)C)cc1)C(=O)c1ccccc1,18,15,-1,17,-11,41*,-17
SMILES,tim23-1 inh,tim10-1 inh,SKKanGAS inh,PfHsp90 set2,NLRP3 yeast inh,TIM10 inh,tim10 confirm
O=C(Nc1ccccc1)Nc1ccc(Br)c(Cl)c1,-11,-8,4,-14,37,-4,/
CCOc1cc(/C=C2\SC(=NC)N(C)C2=O)cc(Cl)c1OC(C)=O,20,22,11,-11,7,-16,/
Cc1nnc(SC(C)C(=O)Nc2c(C)n(C)n(-c3ccccc3)c2=O)n1N (stereo not given),-14,7,3,-6,9,14,/
CCOc1ccc(C(=O)NC(=S)Nc2ccccc2N2CCOCC2)cc1Br,26,36,6,-14,23,12,/
O=[N+]([O-])c1ccc(N/N=C/c2cccnc2)cc1,15,-54,2,-6,-14,42*,30
CCCc1cc(=O)oc2cc(OCc3ccc(C(=O)O)o3)ccc12,-2,3,2,9,11,-2,/
CCc1ccc(NC(=O)CS(=O)CC(=O)Nc2ccc(-n3cnnn3)c(C)c2)cc1 (stereo not given),-8,-4,-2,-2,18,-22,/
CN(C)c1ccc(C(CNS(=O)(=O)c2ccc([N+](=O)[O-])cc2)N2CCCC2)cc1 (stereo not given),2,17,2,-7,2,5,/
CCOC(=O)C1CCN(S(=O)(=O)c2ccc(Cl)cc2OC)CC1,17,17,5,4,17,9,/
CCNC(=S)NN=C1c2ccccc2-c2ccccc21,7,37,8,-51,41,44*,25
Cc1cc(C(=O)O/N=C(\N)c2ccncc2)ccc1[N+](=O)[O-],11,13,5,0,-51,4,/
CC1(C(=O)OCC(=O)Nc2ccc3ccccc3c2)CC1(Cl)Cl (stereo not given),43,21,-2,-15,9,48*,32*
CCN=c1scc(-c2ccccc2)n1/N=C/c1ccccn1,35,36,-6,3,12,45*,24
COc1ccc2cc(C)c3nnc(SCC(=O)Nc4cc(OC)c(OC)cc4C(=O)O)n3c2c1,16,30,9,-6,5,4,/
Cc1ccc2nc(-c3ccncc3)c(NC3CCCCC3)n2c1,41,22,-12,-8,18,43*,42*
O=C(CN1CCN(c2nc(-c3ccc(Cl)cc3)cs2)CC1)NCc1ccco1,23,20,4,/,10,42*,29*
CCOc1ccc(NC(=O)CN2CC(c3ccccc3)CC2=O)cc1 (stereo not given),23,15,-10,-7,1,14,/
CC(C)(C)C(=O)NC(=S)Nc1cc(C(F)(F)F)ccc1N1CCOCC1,38,39,-7,6,5,48*,25
O=C(Nc1ccc2nc(-c3cccs3)[nH]c2c1)c1cccs1,36,9,0,-4,-6,52*,33*
COc1cc(/C=C(\C#N)C(=O)NC2CCCCC2C)ccc1OS(=O)(=O)c1ccc(C)cc1 (stereo not given),36,36,3,-20,19,34,/
CCC1=C(c2ccc(C)cc2)S(=O)(=O)N=C1N1CCC(C(=O)NCCCN2CCCCC2)CC1,12,1,0,1,30,9,/
